# This excerpt belongs to a sample that is enriched for the strongest signals.
# Columns and labels:
# Assay in all cases: glycan array binding signal (z-score within array); higher = stronger binding
# Settings in all cases: glycan notation: IUPAC condensed, linker removed
# [1] = molecular target: Fuc(a1-2)Gal
# Procedure, shortened: (§1)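 Glycan array data came from 3228 arrays in the Consortium for Functional Glycomics database, and only arrays with an available protein sequence were kept. Glycan names were put into IUPAC-condensed notation, and columns mapping to the same glycan were averaged. The binding signal is a within-array Z-score, averaged across arrays of one protein sequence run at different concentrations or buffers and across linkers. A negative Z-score can be read as non-binding.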
# [2] = molecular target: Fuc(a1-2)Gal(b1-3)GlcNAc(b1-2)Man(a1-3)[Fuc(a1-2)Gal(b1-3)GlcNAc(b1-2)Man(a1-6)]Man(b1-4)GlcNAc(b1-4)GlcNAc
# Procedure, shortened: as §1
# [3] = molecular target: Fuc(a1-2)Gal(b1-3)[Fuc(a1-4)]GlcNAc(b1-2)Man(a1-3)[Fuc(a1-2)Gal(b1-3)[Fuc(a1-4)]GlcNAc(b1-2)Man(a1-6)]Man(b1-4)GlcNAc(b1-4)[Fuc(a1-6)]GlcNAc(b1-4)[Fuc(a1-6)]GlcNAc
# Procedure, shortened: as §1
# [4] = molecular target: Fuc(a1-2)Gal(b1-4)[Fuc(a1-3)]GlcNAc(b1-2)[Fuc(a1-2)Gal(b1-4)[Fuc(a1-3)]GlcNAc(b1-4)]Man(a1-3)[Fuc(a1-2)Gal(b1-4)[Fuc(a1-3)]GlcNAc(b1-2)Man(a1-6)]Man(b1-4)GlcNAc(b1-4)GlcNAc
# Procedure, shortened: as §1
# [5] = molecular target: Fuc(a1-2)Gal(b1-4)[Fuc(a1-3)]GlcNAc(b1-3)Gal(b1-4)[Fuc(a1-3)]GlcNAc(b1-3)Gal(b1-4)[Fuc(a1-3)]GlcNAc
# Procedure, shortened: as §1
# [6] = molecular target: Fuc(a1-2)Gal6S(b1-4)Glc
# Procedure, shortened: as §1
# [7] = molecular target: Fuc(a1-2)[Gal(a1-3)]Gal(b1-3)GlcNAc(b1-2)Man(a1-3)[Fuc(a1-2)[Gal(a1-3)]Gal(b1-3)GlcNAc(b1-2)Man(a1-6)]Man(b1-4)GlcNAc(b1-4)[Fuc(a1-6)]GlcNAc
# Procedure, shortened: as §1
# [8] = molecular target: Fuc(a1-2)[Gal(a1-3)]Gal(b1-4)GlcNAc
# Procedure, shortened: as §1
# [9] = molecular target: Fuc(a1-2)[Gal(a1-3)]Gal(b1-4)GlcNAc(b1-2)Man
# Procedure, shortened: as §1
# [10] = molecular target: Fuc(a1-2)[GalNAc(a1-3)]Gal(b1-4)GlcNAc(b1-2)Man
# Procedure, shortened: as §1
# [11] = molecular target: Fuc(a1-2)[GalNAc(a1-3)]Gal(b1-4)GlcNAc(b1-3)GalNAc
# Procedure, shortened: as §1
# [12] = molecular target: Fuc(a1-3)[Gal(b1-4)]GlcNAc(b1-6)[Gal(b1-3)GlcNAc(b1-3)]Gal(b1-4)Glc
# Procedure, shortened: as §1
# [13] = molecular target: Fuc(a1-3)[Gal3S(b1-4)]GlcNAc
# Procedure, shortened: as §1
# [14] = molecular target: Gal(a1-4)Gal(b1-4)Glc
# Procedure, shortened: as §1
# [15] = molecular target: Gal(b1-3)GlcNAc
# Procedure, shortened: as §1
# [16] = molecular target: Gal(b1-3)GlcNAc(a1-6)Gal(b1-4)GlcNAc
# Procedure, shortened: as §1
# [17] = molecular target: Gal(b1-3)GlcNAc(b1-2)Man(a1-3)[Gal(b1-3)GlcNAc(b1-2)Man(a1-6)]Man(b1-4)GlcNAc(b1-4)GlcNAc
# Procedure, shortened: as §1
# [18] = molecular target: Gal(b1-3)GlcNAc(b1-2)Man(a1-3)[Gal(b1-3)GlcNAc(b1-2)Man(a1-6)]Man(b1-4)GlcNAc(b1-4)[Fuc(a1-6)]GlcNAc
# Procedure, shortened: as §1
# [19] = molecular target: Gal(b1-3)GlcNAc(b1-3)Gal(b1-3)GlcNAc
# Procedure, shortened: as §1
# [20] = molecular target: Gal(b1-3)GlcNAc(b1-3)Gal(b1-4)GlcNAc
# Procedure, shortened: as §1
# [21] = molecular target: Gal(b1-3)GlcNAc(b1-3)Gal(b1-4)GlcNAc(b1-2)[Gal(b1-3)GlcNAc(b1-3)Gal(b1-4)GlcNAc(b1-6)]Man(a1-6)[Gal(b1-3)GlcNAc(b1-3)Gal(b1-4)GlcNAc(b1-2)Man(a1-3)]Man(b1-4)GlcNAc(b1-4)[Fuc(a1-6)]GlcNAc
# Procedure, shortened: as §1
# [22] = molecular target: Gal(b1-3)GlcNAc(b1-3)Gal(b1-4)GlcNAc(b1-3)Gal(b1-4)GlcNAc(b1-2)[Gal(b1-3)GlcNAc(b1-3)Gal(b1-4)GlcNAc(b1-3)Gal(b1-4)GlcNAc(b1-6)]Man(a1-6)[Gal(b1-3)GlcNAc(b1-3)Gal(b1-4)GlcNAc(b1-3)Gal(b1-4)GlcNAc(b1-2)Man(a1-3)]Man(b1-4)GlcNAc(b1-4)[Fuc(a1-6)]GlcNAc
# Procedure, shortened: as §1
# [23] = molecular target: Gal(b1-3)[Fuc(a1-4)]GlcNAc(b1-3)Gal(b1-4)[Fuc(a1-3)]GlcNAc
# Procedure, shortened: as §1
# [24] = molecular target: Gal(b1-3)[Neu5Ac(b2-6)]GalNAc
# Procedure, shortened: as §1
# [25] = molecular target: Gal(b1-4)GlcNAc(b1-3)Gal(b1-4)GlcNAc
# Procedure, shortened: as §1
# [26] = molecular target: Gal(b1-4)GlcNAc(b1-3)Gal(b1-4)GlcNAc(b1-2)Man(a1-3)[Gal(b1-4)GlcNAc(b1-3)Gal(b1-4)GlcNAc(b1-2)Man(a1-6)]Man(b1-4)GlcNAc(b1-4)[Fuc(a1-6)]GlcNAc
# Procedure, shortened: as §1
# [27] = molecular target: Gal(b1-4)GlcNAc(b1-3)Gal(b1-4)GlcNAc(b1-3)Gal(b1-4)GlcNAc(b1-3)Gal(b1-4)GlcNAc(b1-2)Man(a1-3)[Gal(b1-4)GlcNAc(b1-3)Gal(b1-4)GlcNAc(b1-3)Gal(b1-4)GlcNAc(b1-3)Gal(b1-4)GlcNAc(b1-2)Man(a1-6)]Man(b1-4)GlcNAc(b1-4)GlcNAc
# Procedure, shortened: as §1
# [28] = molecular target: Gal(b1-4)GlcNAc(b1-3)Gal(b1-4)GlcNAc(b1-3)Gal(b1-4)GlcNAc(b1-3)Gal(b1-4)GlcNAc(b1-2)Man(a1-3)[Gal(b1-4)GlcNAc(b1-3)Gal(b1-4)GlcNAc(b1-3)Gal(b1-4)GlcNAc(b1-3)Gal(b1-4)GlcNAc(b1-2)Man(a1-6)]Man(b1-4)GlcNAc(b1-4)[Fuc(a1-6)]GlcNAc
# Procedure, shortened: as §1
# [29] = molecular target: Gal(b1-4)GlcNAc(b1-3)Gal(b1-4)GlcNAc(b1-3)Gal(b1-4)GlcNAc(b1-3)Gal(b1-4)GlcNAc(b1-2)[Gal(b1-4)GlcNAc(b1-3)Gal(b1-4)GlcNAc(b1-3)Gal(b1-4)GlcNAc(b1-3)Gal(b1-4)GlcNAc(b1-6)]Man(a1-6)[Gal(b1-4)GlcNAc(b1-3)Gal(b1-4)GlcNAc(b1-3)Gal(b1-4)GlcNAc(b1-3)Gal(b1-4)GlcNAc(b1-2)Man(a1-3)]Man(b1-4)GlcNAc(b1-4)[Fuc(a1-6)]GlcNAc
# Procedure, shortened: as §1
# [30] = molecular target: Gal(b1-4)GlcNAc(b1-3)Gal(b1-4)GlcNAc(b1-3)Gal(b1-4)GlcNAc(b1-3)Gal(b1-4)GlcNAc(b1-3)Gal(b1-4)GlcNAc(b1-2)[Gal(b1-4)GlcNAc(b1-3)Gal(b1-4)GlcNAc(b1-3)Gal(b1-4)GlcNAc(b1-3)Gal(b1-4)GlcNAc(b1-3)Gal(b1-4)GlcNAc(b1-6)]Man(a1-6)[Gal(b1-4)GlcNAc(b1-3)Gal(b1-4)GlcNAc(b1-3)Gal(b1-4)GlcNAc(b1-3)Gal(b1-4)GlcNAc(b1-3)Gal(b1-4)GlcNAc(b1-2)Man(a1-3)]Man(b1-4)GlcNAc(b1-4)[Fuc(a1-6)]GlcNAc
# Procedure, shortened: as §1
# [31] = molecular target: Gal(b1-4)GlcNAc6P
# Procedure, shortened: as §1
# [32] = molecular target: Gal6S(b1-4)GlcNAc6S
# Procedure, shortened: as §1
# [33] = molecular target: Glc(b1-6)Glc
# Procedure, shortened: as §1
# [34] = molecular target: GlcA3S(b1-3)Gal(b1-4)GlcNAc(b1-2)Man
# Procedure, shortened: as §1
# [35] = molecular target: GlcNAc(a1-4)Gal(b1-4)GlcNAc(b1-3)Gal(b1-4)GlcNAc(b1-3)Gal(b1-4)GlcNAc
# Procedure, shortened: as §1
# [36] = molecular target: GlcNAc(b1-3)Gal(b1-4)GlcNAc
# Procedure, shortened: as §1
# [37] = molecular target: GlcNAc(b1-4)Gal(b1-4)GlcNAc
# Procedure, shortened: as §1
# [38] = molecular target: Kdn(a2-6)Gal(b1-4)GlcNAc
# Procedure, shortened: as §1
# [39] = molecular target: Man(a1-2)Man(a1-2)Man(a1-3)Man
# Procedure, shortened: as §1
# [40] = molecular target: Neu5Ac(a2-3)Gal(b1-3)GlcNAc(b1-3)Gal(b1-4)GlcNAc
# Procedure, shortened: as §1
# [41] = molecular target: Neu5Ac(a2-3)Gal(b1-4)GlcNAc
# Procedure, shortened: as §1
# [42] = molecular target: Neu5Ac(a2-3)Gal(b1-4)[Fuc(a1-3)]GlcNAc(b1-6)[Gal(b1-3)]GalNAc
# Procedure, shortened: as §1
# [43] = molecular target: Neu5Ac(a2-6)GalNAc
# Procedure, shortened: as §1
# [44] = molecular target: Neu5Ac(a2-8)Neu5Ac
# Procedure, shortened: as §1
# [45] = molecular target: Neu5Ac(a2-8)Neu5Ac(a2-8)Neu5Ac
# Procedure, shortened: as §1
# [46] = molecular target: Neu5Ac(b2-6)GalNAc
# Procedure, shortened: as §1
# [47] = molecular target: Neu5Gc(a2-3)Gal(b1-3)[Fuc(a1-4)]GlcNAc
# Procedure, shortened: as §1
# [48] = molecular target: Neu5Gc(a2-8)Neu5Ac(a2-3)Gal(b1-4)GlcNAc
# Procedure, shortened: as §1
binder,measurement,setting,value
"SGC, Q9M345 (protein) QNLNFTYNGFHPPLTDISLQGLATVTPNGLLKLTNTSVQKTGHAFCTERIRFKDSQNGNVSSFSTTFVFAIHSQIPTLSGHGIAFVVAPTLGLPFALPSQYIGLFNISNNGNDTNHIFAVEFDTIQSSEFGDPNDNHVGIDLNGLRSANYSTAGYRDDHDKFQNLSLISRKRIQVWIDYDNRSHRIDVTVAPFDSDKPRKPLVSYVRDLSSILLEDMYVGFSSATGSVLSEHFLVGWSFRLNGEAPMLSLSKLPKLPRFEPRRIS",glycan array binding signal (z-score),[1],-0.354
same,glycan array binding signal (z-score),[2],3.64
same,glycan array binding signal (z-score),[3],-0.292
same,glycan array binding signal (z-score),[4],-0.12
same,glycan array binding signal (z-score),[5],-0.332
same,glycan array binding signal (z-score),[6],-0.377
same,glycan array binding signal (z-score),[7],-0.4
same,glycan array binding signal (z-score),[8],-0.374
same,glycan array binding signal (z-score),[9],-0.352
same,glycan array binding signal (z-score),[10],-0.4
same,glycan array binding signal (z-score),[11],-0.344
same,glycan array binding signal (z-score),[12],-0.291
same,glycan array binding signal (z-score),[13],-0.299
same,glycan array binding signal (z-score),[14],-0.292
same,glycan array binding signal (z-score),[15],-0.208
same,glycan array binding signal (z-score),[16],0.154
same,glycan array binding signal (z-score),[17],3.77
same,glycan array binding signal (z-score),[18],6.74
same,glycan array binding signal (z-score),[19],0.723
same,glycan array binding signal (z-score),[20],-0.434
same,glycan array binding signal (z-score),[21],5.28
same,glycan array binding signal (z-score),[22],4.72
same,glycan array binding signal (z-score),[23],-0.357
same,glycan array binding signal (z-score),[24],-0.305
same,glycan array binding signal (z-score),[25],-0.296
same,glycan array binding signal (z-score),[26],4.81
same,glycan array binding signal (z-score),[27],4.57
same,glycan array binding signal (z-score),[28],5.27
same,glycan array binding signal (z-score),[29],8.45
same,glycan array binding signal (z-score),[30],5.39
same,glycan array binding signal (z-score),[31],-0.448
same,glycan array binding signal (z-score),[32],0.254
same,glycan array binding signal (z-score),[33],-0.344
same,glycan array binding signal (z-score),[34],-0.501
same,glycan array binding signal (z-score),[35],-0.351
same,glycan array binding signal (z-score),[36],-0.367
same,glycan array binding signal (z-score),[37],-0.349
same,glycan array binding signal (z-score),[38],-0.393
same,glycan array binding signal (z-score),[39],-0.36
same,glycan array binding signal (z-score),[40],-0.413
same,glycan array binding signal (z-score),[41],-0.311
same,glycan array binding signal (z-score),[42],8.35
same,glycan array binding signal (z-score),[43],-0.34
same,glycan array binding signal (z-score),[44],-0.356
same,glycan array binding signal (z-score),[45],-0.347
same,glycan array binding signal (z-score),[46],-0.286
same,glycan array binding signal (z-score),[47],-0.349
same,glycan array binding signal (z-score),[48],-0.365

# Reference: the supplement of paper PMC8728848
